From article PMC7862700, “An all-to-all approach to the identification of sequence-specific readers for epigenetic DNA modifications on cytosine” come the findings set out here.

What all share (experiment): DAPPL (digital affinity profiling via proximity ligation, sequencing); 10 mM Tris-HCl pH 7.5, 50 mM NaCl, 1 mM DTT, 4% glycerol, room temperature, 30 min; GST-TFs on glutathione beads, 16-mer random dsDNA library, 0.1% formaldehyde crosslink after washing; high values mean tight binding
One test concerns the target T1, FEV (Homo sapiens, UniProt Q99581 1-238).
T1 sequence: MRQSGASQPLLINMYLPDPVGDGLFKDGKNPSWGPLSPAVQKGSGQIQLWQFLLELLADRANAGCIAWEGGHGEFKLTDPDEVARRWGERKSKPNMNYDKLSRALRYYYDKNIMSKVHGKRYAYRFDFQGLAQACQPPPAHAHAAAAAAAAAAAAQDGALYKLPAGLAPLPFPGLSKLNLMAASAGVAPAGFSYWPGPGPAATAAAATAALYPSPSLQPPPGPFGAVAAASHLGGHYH
The following applies: protein: recombinant; tags: N-terminal GST; dsDNA, one strand shown. In short, it runs like this: (§1)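 Binding signal is each hexamer's read frequency for a factor divided by its frequency in the tag-only sample. The factors were GST-fused human transcription factors from yeast, captured on glutathione beads, DNA-barcoded and pooled with that sample. Pools were incubated with 200 nmole of a random double-stranded 16-mer DNA library in Tris/NaCl/DTT/glycerol buffer at room temperature for 30 min, then washed, crosslinked with 0.1% formaldehyde, proximity-ligated with BsaI/T4 ligase (1 h, 37 °C), PCR-amplified and sequenced on an Illumina NextSeq500.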

The target of the next test is ETV5 (Homo sapiens, UniProt P41161 1-510). The settings on record: protein: recombinant; tags: N-terminal GST; dsDNA, one strand shown. In short, it runs like this:
as §1

Another test concerns the target HSF1 (Homo sapiens, UniProt Q00613 1-529). The settings on record: protein: recombinant; tags: N-terminal GST; chain copies: 3; dsDNA, one strand shown. In short, it runs like this: as §1
A further test concerns the target T2, SPIC (Homo sapiens, UniProt Q8N5J4 1-248).
T2 sequence: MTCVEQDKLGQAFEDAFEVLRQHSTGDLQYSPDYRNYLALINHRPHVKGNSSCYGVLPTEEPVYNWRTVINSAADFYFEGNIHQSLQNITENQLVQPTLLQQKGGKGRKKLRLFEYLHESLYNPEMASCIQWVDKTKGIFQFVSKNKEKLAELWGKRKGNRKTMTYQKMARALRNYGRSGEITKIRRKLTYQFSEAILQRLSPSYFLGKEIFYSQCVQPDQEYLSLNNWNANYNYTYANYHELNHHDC
The following applies: protein: recombinant; tags: N-terminal GST; dsDNA, one strand shown. In short, it runs like this: as §1

For the next test, the target named is ELF4 (Homo sapiens, UniProt Q99607 1-663). The following applies: protein: recombinant; tags: N-terminal GST; dsDNA, one strand shown. In short, it runs like this: as §1
Sequence of ELF4 (Q99607 whole entry): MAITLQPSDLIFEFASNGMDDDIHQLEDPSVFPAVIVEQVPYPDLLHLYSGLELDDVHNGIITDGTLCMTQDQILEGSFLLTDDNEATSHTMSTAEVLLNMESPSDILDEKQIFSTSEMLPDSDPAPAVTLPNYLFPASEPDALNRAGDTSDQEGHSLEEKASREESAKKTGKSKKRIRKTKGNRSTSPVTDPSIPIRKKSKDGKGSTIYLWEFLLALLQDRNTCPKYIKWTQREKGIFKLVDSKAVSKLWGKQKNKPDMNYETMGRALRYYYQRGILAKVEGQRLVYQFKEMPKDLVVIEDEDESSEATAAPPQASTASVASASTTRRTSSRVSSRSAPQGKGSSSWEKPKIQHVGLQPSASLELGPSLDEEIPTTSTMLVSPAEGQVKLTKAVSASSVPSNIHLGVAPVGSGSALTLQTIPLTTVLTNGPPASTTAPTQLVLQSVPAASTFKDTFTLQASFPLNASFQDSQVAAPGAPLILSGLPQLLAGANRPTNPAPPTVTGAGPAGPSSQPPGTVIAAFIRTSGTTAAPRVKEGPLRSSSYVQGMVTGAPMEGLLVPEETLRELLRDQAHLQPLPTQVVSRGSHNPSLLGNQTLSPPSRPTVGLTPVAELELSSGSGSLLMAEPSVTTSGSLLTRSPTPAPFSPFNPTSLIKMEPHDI
The target of the next test is T3, ELK4 (Homo sapiens, UniProt P28324-2 1-405).
T3 sequence: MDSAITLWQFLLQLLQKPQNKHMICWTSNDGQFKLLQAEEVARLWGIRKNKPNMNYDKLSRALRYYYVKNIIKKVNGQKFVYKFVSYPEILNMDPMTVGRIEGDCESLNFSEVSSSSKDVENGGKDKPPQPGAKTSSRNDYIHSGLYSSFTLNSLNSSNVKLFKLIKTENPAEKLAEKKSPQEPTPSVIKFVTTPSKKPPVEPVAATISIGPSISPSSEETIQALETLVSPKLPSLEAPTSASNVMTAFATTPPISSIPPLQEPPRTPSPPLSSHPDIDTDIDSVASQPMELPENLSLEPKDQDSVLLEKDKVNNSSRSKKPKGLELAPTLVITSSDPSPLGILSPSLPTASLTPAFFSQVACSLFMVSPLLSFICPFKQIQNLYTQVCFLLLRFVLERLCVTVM
The settings on record: protein: recombinant; tags: N-terminal GST; dsDNA, one strand shown. Summed up: as §1

In another test the target is T4, ETV2 (Homo sapiens, UniProt O00321 1-342).
T4 sequence: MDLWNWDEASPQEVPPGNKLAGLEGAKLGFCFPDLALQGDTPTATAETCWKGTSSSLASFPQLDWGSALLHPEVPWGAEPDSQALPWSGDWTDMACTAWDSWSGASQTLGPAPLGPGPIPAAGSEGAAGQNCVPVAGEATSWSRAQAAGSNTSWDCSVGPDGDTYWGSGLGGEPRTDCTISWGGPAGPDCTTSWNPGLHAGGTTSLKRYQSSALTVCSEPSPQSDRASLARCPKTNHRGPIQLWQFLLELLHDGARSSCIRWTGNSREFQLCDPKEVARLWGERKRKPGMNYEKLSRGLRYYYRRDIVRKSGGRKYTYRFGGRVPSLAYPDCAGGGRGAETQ
The settings on record: protein: recombinant; tags: N-terminal GST; dsDNA, one strand shown. Summed up:
as §1

In a further test the target is T5, ELF3 (Homo sapiens, UniProt P78545 1-371).
T5 sequence: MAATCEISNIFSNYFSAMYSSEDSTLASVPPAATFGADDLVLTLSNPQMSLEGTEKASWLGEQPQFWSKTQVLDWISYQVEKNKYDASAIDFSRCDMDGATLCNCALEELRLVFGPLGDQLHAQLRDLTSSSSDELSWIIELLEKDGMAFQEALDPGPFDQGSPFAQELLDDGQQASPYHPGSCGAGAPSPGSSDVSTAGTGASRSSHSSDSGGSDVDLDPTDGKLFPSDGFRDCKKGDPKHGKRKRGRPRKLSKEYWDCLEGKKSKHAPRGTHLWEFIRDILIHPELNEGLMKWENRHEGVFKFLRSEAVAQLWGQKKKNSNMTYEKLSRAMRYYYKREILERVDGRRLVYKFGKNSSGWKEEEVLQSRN
The following applies: protein: recombinant; tags: N-terminal GST; dsDNA, one strand shown. In short, it runs like this: as §1

The target of a further test is CRX (Homo sapiens, UniProt O43186 1-299). The settings on record: protein: recombinant; tags: N-terminal GST; dsDNA, one strand shown. Summed up: as §1
Sequence of CRX (O43186 whole entry): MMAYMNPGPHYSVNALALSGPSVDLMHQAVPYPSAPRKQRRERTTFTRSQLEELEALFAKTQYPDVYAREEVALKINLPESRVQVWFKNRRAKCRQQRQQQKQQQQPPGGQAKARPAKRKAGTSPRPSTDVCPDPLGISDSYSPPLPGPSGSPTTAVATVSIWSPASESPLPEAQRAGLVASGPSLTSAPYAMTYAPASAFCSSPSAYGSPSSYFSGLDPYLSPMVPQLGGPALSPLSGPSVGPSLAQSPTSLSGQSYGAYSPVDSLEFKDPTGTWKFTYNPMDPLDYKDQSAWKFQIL
A further test deals with ETV1 (Homo sapiens, UniProt P50549 1-477). The settings on record: protein: recombinant; tags: N-terminal GST; dsDNA, one strand shown. Summed up:
as §1

In a further test the target is T6, ERF (Homo sapiens, UniProt P50548 1-548).
T6 sequence: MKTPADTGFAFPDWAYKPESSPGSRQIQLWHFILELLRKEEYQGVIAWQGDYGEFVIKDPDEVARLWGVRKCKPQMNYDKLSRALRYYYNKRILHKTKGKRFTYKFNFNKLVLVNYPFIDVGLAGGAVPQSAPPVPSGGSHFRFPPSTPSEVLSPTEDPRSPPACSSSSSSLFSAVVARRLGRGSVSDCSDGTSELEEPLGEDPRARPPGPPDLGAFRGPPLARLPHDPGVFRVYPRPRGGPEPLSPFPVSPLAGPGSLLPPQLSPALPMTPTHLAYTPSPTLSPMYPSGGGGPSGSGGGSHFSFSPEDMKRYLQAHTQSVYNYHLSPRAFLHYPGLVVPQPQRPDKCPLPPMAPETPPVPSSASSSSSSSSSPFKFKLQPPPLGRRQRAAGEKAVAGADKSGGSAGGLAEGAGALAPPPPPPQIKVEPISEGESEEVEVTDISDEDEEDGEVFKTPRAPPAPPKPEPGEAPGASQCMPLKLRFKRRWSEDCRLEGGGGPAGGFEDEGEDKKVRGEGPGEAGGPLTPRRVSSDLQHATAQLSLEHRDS
The following applies: protein: recombinant; tags: N-terminal GST; dsDNA, one strand shown. In short, it runs like this: as §1

For another test, the target named is T7, ETV3L (Homo sapiens, UniProt Q6ZN32 1-361).
T7 sequence: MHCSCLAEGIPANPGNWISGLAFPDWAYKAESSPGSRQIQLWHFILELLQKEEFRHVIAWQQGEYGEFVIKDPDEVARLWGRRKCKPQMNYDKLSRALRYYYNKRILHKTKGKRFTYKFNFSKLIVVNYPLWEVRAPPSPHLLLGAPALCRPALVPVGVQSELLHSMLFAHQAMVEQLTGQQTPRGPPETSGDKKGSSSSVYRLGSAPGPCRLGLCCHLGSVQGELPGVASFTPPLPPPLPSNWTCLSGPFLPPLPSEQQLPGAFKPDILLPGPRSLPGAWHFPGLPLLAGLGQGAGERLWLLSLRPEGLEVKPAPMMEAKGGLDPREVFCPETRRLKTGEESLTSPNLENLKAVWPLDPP
The following applies: protein: recombinant; tags: N-terminal GST; dsDNA, one strand shown. In short, it runs like this:
as §1

The target in a further test is T8, ETS2 (Homo sapiens, UniProt P15036 1-469).
T8 sequence: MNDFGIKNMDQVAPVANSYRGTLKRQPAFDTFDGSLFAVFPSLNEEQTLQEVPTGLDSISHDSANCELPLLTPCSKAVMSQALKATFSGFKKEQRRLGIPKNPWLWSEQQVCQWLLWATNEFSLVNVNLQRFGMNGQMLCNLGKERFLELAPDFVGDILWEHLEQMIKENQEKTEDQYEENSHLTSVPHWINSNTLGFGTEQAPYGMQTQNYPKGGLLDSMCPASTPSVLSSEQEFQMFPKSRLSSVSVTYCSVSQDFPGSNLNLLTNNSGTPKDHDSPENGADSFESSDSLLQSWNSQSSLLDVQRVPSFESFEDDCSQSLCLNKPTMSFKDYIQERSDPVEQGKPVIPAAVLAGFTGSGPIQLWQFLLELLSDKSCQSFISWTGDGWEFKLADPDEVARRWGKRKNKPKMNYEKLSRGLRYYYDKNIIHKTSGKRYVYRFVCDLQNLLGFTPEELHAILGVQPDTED
The settings on record: protein: recombinant; tags: N-terminal GST; dsDNA, one strand shown. Summed up:
as §1

A further test has as its target T9, SPDEF (Homo sapiens, UniProt O95238 1-335).
T9 sequence: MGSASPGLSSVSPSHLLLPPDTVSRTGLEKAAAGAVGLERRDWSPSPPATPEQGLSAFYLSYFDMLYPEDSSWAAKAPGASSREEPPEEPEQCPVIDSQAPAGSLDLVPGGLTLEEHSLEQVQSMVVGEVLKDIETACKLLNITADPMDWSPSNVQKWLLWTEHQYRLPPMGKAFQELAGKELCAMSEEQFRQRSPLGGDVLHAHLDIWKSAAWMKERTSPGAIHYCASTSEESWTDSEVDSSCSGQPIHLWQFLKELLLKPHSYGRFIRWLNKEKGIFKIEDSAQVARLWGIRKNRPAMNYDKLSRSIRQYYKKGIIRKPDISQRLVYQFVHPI
The settings on record: protein: recombinant; tags: N-terminal GST; dsDNA, one strand shown. Summed up: as §1

Another test addresses T10, ETV7 (Homo sapiens, UniProt Q9Y603 1-341).
T10 sequence: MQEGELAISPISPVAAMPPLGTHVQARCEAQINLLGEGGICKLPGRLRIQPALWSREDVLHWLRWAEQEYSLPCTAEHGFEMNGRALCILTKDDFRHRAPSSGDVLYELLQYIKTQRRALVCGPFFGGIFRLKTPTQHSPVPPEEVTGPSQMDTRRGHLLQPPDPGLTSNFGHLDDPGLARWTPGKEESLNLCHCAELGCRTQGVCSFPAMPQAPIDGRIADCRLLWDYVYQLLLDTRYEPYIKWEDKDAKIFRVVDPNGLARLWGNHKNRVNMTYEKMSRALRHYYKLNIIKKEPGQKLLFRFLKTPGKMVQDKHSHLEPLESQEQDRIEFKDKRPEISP
The settings on record: protein: recombinant; tags: N-terminal GST; dsDNA, one strand shown. In short, it runs like this: as §1

The next test has as its target T11, ELF5 (Homo sapiens, UniProt Q9UKW6-2 1-255).
T11 sequence: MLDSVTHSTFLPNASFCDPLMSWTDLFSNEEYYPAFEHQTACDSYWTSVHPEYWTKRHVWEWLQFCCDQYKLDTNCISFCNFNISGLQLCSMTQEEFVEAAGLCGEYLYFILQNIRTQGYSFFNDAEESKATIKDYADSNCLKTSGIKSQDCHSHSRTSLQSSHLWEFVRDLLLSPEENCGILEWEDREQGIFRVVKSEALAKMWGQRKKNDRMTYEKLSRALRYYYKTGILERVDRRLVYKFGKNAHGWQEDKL
The following applies: protein: recombinant; tags: N-terminal GST; dsDNA, one strand shown. In short, it runs like this: as §1

A further test concerns the target T12, ETV3 (Homo sapiens, UniProt P41162-2 1-143).
T12 sequence: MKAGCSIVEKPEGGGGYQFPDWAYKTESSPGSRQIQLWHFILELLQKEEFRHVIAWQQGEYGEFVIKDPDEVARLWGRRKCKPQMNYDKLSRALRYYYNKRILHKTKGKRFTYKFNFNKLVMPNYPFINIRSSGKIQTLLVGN
The following applies: protein: recombinant; tags: N-terminal GST; dsDNA, one strand shown. Summed up:
as §1

In the next test the target is ETV6 (Homo sapiens, UniProt P41212 1-452). The settings on record: protein: recombinant; tags: N-terminal GST; dsDNA, one strand shown. Summed up: as §1
Sequence of ETV6 (P41212 whole entry): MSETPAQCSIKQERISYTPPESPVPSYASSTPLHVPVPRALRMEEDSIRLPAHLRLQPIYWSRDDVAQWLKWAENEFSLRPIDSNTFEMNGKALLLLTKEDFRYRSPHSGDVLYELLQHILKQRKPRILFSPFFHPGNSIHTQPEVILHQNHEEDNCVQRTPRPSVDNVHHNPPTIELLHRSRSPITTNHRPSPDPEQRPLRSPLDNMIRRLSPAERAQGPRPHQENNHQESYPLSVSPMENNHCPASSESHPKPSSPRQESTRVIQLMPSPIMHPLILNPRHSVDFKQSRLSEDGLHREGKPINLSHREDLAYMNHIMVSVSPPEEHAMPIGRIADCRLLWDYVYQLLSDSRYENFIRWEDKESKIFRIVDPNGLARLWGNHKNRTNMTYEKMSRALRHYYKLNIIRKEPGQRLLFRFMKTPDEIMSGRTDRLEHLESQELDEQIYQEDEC

Sequence of HSF1 (Q00613 whole entry): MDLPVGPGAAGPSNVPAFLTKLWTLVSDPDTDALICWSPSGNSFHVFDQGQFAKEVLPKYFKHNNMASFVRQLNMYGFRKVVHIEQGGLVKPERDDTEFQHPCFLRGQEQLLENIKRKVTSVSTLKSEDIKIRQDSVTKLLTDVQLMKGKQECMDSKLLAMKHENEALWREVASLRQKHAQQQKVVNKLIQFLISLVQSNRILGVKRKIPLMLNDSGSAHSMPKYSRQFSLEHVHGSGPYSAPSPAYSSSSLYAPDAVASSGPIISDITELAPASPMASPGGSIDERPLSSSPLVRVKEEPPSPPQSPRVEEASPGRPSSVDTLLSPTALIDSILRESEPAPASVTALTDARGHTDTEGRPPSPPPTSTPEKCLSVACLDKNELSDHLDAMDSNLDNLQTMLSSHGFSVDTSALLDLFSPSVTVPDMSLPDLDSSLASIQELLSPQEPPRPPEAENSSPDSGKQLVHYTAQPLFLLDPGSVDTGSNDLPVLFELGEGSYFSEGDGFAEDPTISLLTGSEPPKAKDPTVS
Sequence of ETV5 (P41161 whole entry): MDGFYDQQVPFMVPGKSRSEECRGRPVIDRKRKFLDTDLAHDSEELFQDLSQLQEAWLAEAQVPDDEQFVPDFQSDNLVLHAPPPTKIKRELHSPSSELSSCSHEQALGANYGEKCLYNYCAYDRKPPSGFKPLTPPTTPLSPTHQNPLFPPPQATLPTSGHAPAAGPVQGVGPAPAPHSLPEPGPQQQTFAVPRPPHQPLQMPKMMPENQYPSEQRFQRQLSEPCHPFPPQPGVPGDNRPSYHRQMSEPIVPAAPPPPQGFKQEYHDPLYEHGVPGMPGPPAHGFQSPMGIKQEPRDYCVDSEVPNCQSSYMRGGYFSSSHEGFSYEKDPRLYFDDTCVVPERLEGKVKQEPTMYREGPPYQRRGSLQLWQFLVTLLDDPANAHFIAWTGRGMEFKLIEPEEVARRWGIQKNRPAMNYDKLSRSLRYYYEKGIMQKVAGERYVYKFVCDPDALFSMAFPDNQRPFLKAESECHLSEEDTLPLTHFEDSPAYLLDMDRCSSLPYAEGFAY
Sequence of ETV1 (P50549 whole entry): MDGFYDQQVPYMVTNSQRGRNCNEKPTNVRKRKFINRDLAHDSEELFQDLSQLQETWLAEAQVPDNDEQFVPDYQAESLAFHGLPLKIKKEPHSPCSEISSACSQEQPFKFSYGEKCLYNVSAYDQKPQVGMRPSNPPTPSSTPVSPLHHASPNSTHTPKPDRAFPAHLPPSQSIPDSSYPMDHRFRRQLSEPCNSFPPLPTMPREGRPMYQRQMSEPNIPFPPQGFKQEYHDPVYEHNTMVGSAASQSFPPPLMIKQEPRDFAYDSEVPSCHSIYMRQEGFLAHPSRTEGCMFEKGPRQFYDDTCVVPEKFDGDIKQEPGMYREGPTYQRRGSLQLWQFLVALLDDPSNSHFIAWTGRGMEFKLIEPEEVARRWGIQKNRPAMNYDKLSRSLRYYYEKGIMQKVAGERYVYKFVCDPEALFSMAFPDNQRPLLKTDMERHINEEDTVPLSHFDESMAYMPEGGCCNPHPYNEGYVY

Consider TTGGTA, for which the binding signal was 1.17 fold enrichment (6-mer frequency, TF over GST control) with FEV; 1.23 fold enrichment (6-mer frequency, TF over GST control) in the test with ETV5; 1.16 fold enrichment (6-mer frequency, TF over GST control) with HSF1; 1.2 fold enrichment (6-mer frequency, TF over GST control) in the test with SPIC; 1.25 fold enrichment (6-mer frequency, TF over GST control) with ELF4; 1.34 fold enrichment (6-mer frequency, TF over GST control) with ELK4. Besides, the binding signal with ETV2 is 1 fold enrichment (6-mer frequency, TF over GST control); with ELF3, 1.25 fold enrichment (6-mer frequency, TF over GST control); in the test with CRX it was 1.34 fold enrichment (6-mer frequency, TF over GST control); with ETV1 it was 1.24 fold enrichment (6-mer frequency, TF over GST control); in the test with ERF, 1.21 fold enrichment (6-mer frequency, TF over GST control); with ETV3L, 1.32 fold enrichment (6-mer frequency, TF over GST control). For the same sequence, the binding signal with ETS2 is 1.23 fold enrichment (6-mer frequency, TF over GST control); with SPDEF, 1.23 fold enrichment (6-mer frequency, TF over GST control); with ETV7, 1.23 fold enrichment (6-mer frequency, TF over GST control); with ELF5 it was 1.17 fold enrichment (6-mer frequency, TF over GST control); with ETV3 it was 1.18 fold enrichment (6-mer frequency, TF over GST control); in the test with ETV6, 1.19 fold enrichment (6-mer frequency, TF over GST control).
